# From PubChem BioAssay
# Unmarked numbers belong to inactive results. No rule for the calls is given here.
# Molecular target: Pantothenate synthetase (Mycobacterium tuberculosis (strain ATCC 25618 / H37Rv)) (UniProt P9WIL5)
# Assay: Recombinant Mtb pantothenate synthetase (PanC) inhibitors, coupled enzyme, confirmatory (AID 375);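 also: 0% = full reaction with vehicle and 100% = no enzyme background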
# Settings: coupled enzyme assay; at 10 µM, stronger effect = higher value
# Pantothenate synthetase (Mycobacterium tuberculosis (strain ATCC 25618 / H37Rv)), sequence (P9WIL5 whole entry, looked up): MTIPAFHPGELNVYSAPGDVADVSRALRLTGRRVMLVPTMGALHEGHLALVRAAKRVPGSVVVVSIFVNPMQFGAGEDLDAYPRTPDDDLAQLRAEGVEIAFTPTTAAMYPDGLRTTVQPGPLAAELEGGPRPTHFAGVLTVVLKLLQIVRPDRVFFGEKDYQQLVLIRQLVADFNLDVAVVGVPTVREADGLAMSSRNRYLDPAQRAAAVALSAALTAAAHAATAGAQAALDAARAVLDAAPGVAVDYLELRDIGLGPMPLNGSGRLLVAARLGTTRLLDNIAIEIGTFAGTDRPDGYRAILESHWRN
row,SMILES,inhibition [%]
1,CCCCOc1ccc(-c2ncc(C(=O)OCC)c(N)n2)cc1,11
2,C=CCN1C(=O)CS/C1=N/c1nccs1,0
3,CCOC(=O)c1sc(C)c2c(=O)n(CC)nnc12,0
4,COC(=O)c1cc(OC)c(OC)cc1NC(=O)c1ccc(Br)o1,0
5,COCCNC(=O)c1snc2ccc(Cl)cc12,0
6,Cc1ccc(Cn2nnc3c(=O)n(CC(=O)NCC4CCCO4)cnc32)cc1 (stereo not given),0
7,C=CCn1c(COc2cccc(C)c2)nnc1SCC(=O)NC(=O)NCc1ccco1,0
8,O=C(Nc1ccc(S(=O)(=O)NC2CCCC2)cc1)c1cnccn1,0
9,Cc1c(C(=O)OCCOC(C)C)[nH]c2c1C(=O)CC(c1ccco1)C2 (stereo not given),0
10,CC1(C)CC(=O)C(C=Nc2ccncc2)=C(O)C1,0
11,CN(CC(=O)Nc1cccnc1)S(=O)(=O)c1cc(Cl)ccc1Cl,0
12,Cc1ccc(-c2nc3ncccc3o2)cc1NC(=O)c1ccco1,0
13,Nc1nnc(-c2cn(-c3ccccc3)nc2-c2ccccc2)o1,0
14,Cc1ccc(-c2nnn(CC(=O)N(CC(=O)NCC3CCCO3)c3ccccc3)n2)o1 (stereo not given),3
15,COc1cc(C(=O)Nc2cc(C)ccn2)cc(OC)c1OC,0
16,CN(C)/C=C1\N=C(c2ccc(Cl)cc2Cl)OC1=O,0
17,CC1=C(C(=O)OCCOC(C)C)C(c2cc3c(cc2Br)OCO3)C2=C(CCCC2=O)N1 (stereo not given),0
18,Cc1ccc2[nH]c(=O)c(-c3noc(-c4ccncc4)n3)cc2c1,2
19,CN(C=C1C(=O)CC(C)(C)CC1=O)CCN1CCNCC1,1
20,CC1CCCCC1NC(=O)c1nn(C)c(=O)c2ccccc12 (stereo not given),0

row,SMILES,inhibition [%]
1,CCN(CC)CCNC(=O)CCn1c(=S)[nH]c2cc3c(cc2c1=O)OCO3,0
2,CCC(=O)N1CCc2cc(S(=O)(=O)CCC(=O)Nc3c(C)n(C)n(-c4ccccc4)c3=O)ccc21,7
3,CCOC(=O)/C(C#N)=C1\Nc2ccccc2N=C1N(CC(C)C)CC(C)C,6
4,CCc1ccc2nc(NC(=O)CSCc3c(C)noc3C)sc2c1,6
5,COC(=O)C1=CN(C)C=C(C(=O)OC)C1c1ccc(O)c(OC)c1,0
6,COc1ccc(N2C(=O)C3CCCN3C2c2ccc(F)cc2)cc1Cl (stereo not given),1
7,COc1ccc(C(=O)NCc2nc3ccccc3[nH]2)cc1OC,5
8,COc1cc(C(=O)Nc2cccc(-c3nc4cc(C)ccc4o3)c2)cc(OC)c1OC,3
9,CCOC(=O)c1cc2c(=O)n3ccccc3nc2n(Cc2ccccc2)c1=N,0
10,COc1ccc2c(c1)CCc1cc(C(=O)N3CCN(c4ccc(N5CCOCC5)nn4)CC3)sc1-2,2
11,CCOc1ccccc1NC(=O)C1CCCN(C(=O)NCc2ccccc2)C1 (stereo not given),8
12,O=C(NC1CCCCCC1)c1c(F)c(F)c(F)c(F)c1F,4
13,Cc1nn(-c2nc3ccccc3[nH]2)c(N)c1-c1ccccc1,8
14,CCOC(=O)C1CCN(c2nc3ccccc3nc2C(C#N)C(=O)OC(C)C)CC1 (stereo not given),0
15,CC[N+](C)(C)Cc1ccccc1Br,0
16,COCCNC(=O)C(c1cccs1)N(C(=O)Cn1nnc2ccccc21)c1ccccc1 (stereo not given),6
17,c1ccc(-c2ccc(-c3ccccn3)nn2)nc1,8
18,Cc1cc(NC(=O)CCC(=O)N(CCc2ccccc2)C(C(=O)NC2CCCC2)c2ccco2)no1 (stereo not given),7
19,C=CCOc1ccc(C2C(C(=O)c3ccco3)=C(O)C(=O)N2Cc2cccnc2)cc1 (stereo not given),0
20,CC(=O)Nc1ccc(S(=O)(=O)N2CCSC2c2ccccc2)cc1 (stereo not given),7
